PubChem BioAssay (EPA / NIEHS)
Inconclusive results are not listed. Activity calls are given as the source filed them. How the source made its calls: active means hit-call score of the fitted dose curve at least 0.9, where 1 is the maximum; inconclusive means response in the unintended direction; inactive means score below 0.9.

Legend:
[1] = target: human Thyroid Receptor Alpha (TRa), THRA (gene 7067) (UniProt P10827); assay: NVS_NR_hTRa_Antagonist: NovaScreen (NVS) Nuclear Receptor Binding Assay for human Thyroid Receptor Alpha Antagonism (TRa) (AID 2283362)
Outline: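 Chemicals were first screened in duplicate at 25 uM, then actives were retested in concentration series. Binding to the extracted receptor was measured 1 h after dosing by AlphaLISA chemiluminescence, with decreased signal versus DMSO scored as activity.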

[2] = target: Glucocorticoid receptor (Homo sapiens) (UniProt P04150); assay: NVS_NR_hGR: NovaScreen (NVS) Nuclear Receptor Binding Assay for human Glucocorticoid Receptor (GR) (AID 2283363)
Outline: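 Cell-free radioligand displacement assay on extracted human GR, read 16 h after dosing by filter-based scintillation counting. Screened in duplicate at 25 uM, then concentration series for actives; loss of signal versus DMSO baseline.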

[3] = target: rat Androgen Receptor (AR), Ar (gene 24208) (UniProt P15207); assay: NVS_NR_rAR: NovaScreen (NVS) Nuclear Receptor Binding Assay for rat Androgen Receptor (AR) (AID 2283366)
Outline: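 Cell-free radioligand binding on extracts of prostate from testosterone-pretreated rats, read by filter-based scintillation counting 18 h after dosing. Loss of bound signal fitted positively versus DMSO; primary screen in duplicate at 25 uM, actives followed up in concentration series.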

[4] = target: Peroxisome proliferator-activated receptor gamma (Homo sapiens) (UniProt P37231); assay: NVS_NR_hPPARg: NovaScreen (NVS) Nuclear Receptor Binding Assay for human Peroxisome Proliferator-activated Receptor gamma (PPARg) (AID 2283370)
Outline: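 Fluorescence polarization measures competitive binding to extracted PPARg in a cell-free format. Reading is taken at 2 h; activity is signal loss relative to DMSO. Screening at 25 uM in duplicate preceded confirmatory dose series.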

[5] = target: Nuclear receptor subfamily 1 group I member 2 (Homo sapiens) (UniProt O75469); assay: NVS_NR_hPXR: NovaScreen (NVS) Nuclear Receptor Binding Assay for human Pregnane X Receptor (PXR) (AID 2283365);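 further: a drop in FRET signal versus DMSO baseline means the compound binds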
Outline: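 Binding was measured by time-resolved fluorescence resonance energy transfer after a 2 h exposure of extracted human PXR protein without cells. Compounds were first tested at 25 uM in duplicate, with concentration series for actives; DMSO defined baseline.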

[6] = test system: guinea pig Dopamine Transporter (DAT), gene 100714898; assay: NVS_TR_gDAT: NovaScreen (NVS) Transporter Assay for guinea pig Dopamine Transporter (DAT) (AID 2283369);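 further: active compounds lower bound radioligand signal relative to DMSO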
Outline: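 Test chemicals were incubated 2 h with guinea pig striatal membranes and a radioligand; bound label was separated by filtration and counted. Screening ran at 25 uM, followed by concentration-response testing to a 50 uM maximum.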

[7] = target: rat Serotonin Transporter (SERT), Slc6a4 (gene 25553) (UniProt P31652); assay: NVS_TR_rSERT: NovaScreen (NVS) Transporter Assay for rat Serotonin Transporter (SERT) (AID 2283375)
Outline: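 Steps: rat forebrain membranes dosed with chemical (25 uM duplicate primary; concentration series for actives); 1 h incubation; labelled ligand bound, filtered, counted by scintillation. Activity scored as signal loss vs DMSO.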

[8] = target: human Dopamine Transporter (DAT), SLC6A3 (gene 6531) (UniProt Q01959); assay: NVS_TR_hDAT: NovaScreen (NVS) Transporter Assay for human Dopamine Transporter (DAT) (AID 2283374);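 further: activity means loss of bound radioligand signal relative to DMSO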
Outline: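 Cell-free radioligand displacement binding at human DAT, 1 h after dosing, with filtration and scintillation counting. Primary screen in duplicate at 25 uM, actives then in concentration series. Loss of bound signal versus DMSO scored.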

[9] = target: guinea pig Sigma Receptor, Non-selective Binding, SIGMAR1 (gene 100135589) (UniProt Q60492); assay: NVS_OR_gSIGMA_NonSelective: NovaScreen (NVS) Nuclear Receptor Binding Assay for guinea pig Sigma Receptor, Non-selective Binding (AID 2283367)
Protocol: NVS_OR_gSIGMA_NonSelective is a biochemical, single-readout assay that uses extracted gene-proteins from Guinea pig brain membranes in a tissue-based cell-free assay. Measurements were taken 1 hour after chemical dosing in a 48-well plate.NVS_OR_gSIGMA_NonSelective is one of one assay component(s) measured or calculated from the NVS_OR_gSIGMA_NonSelective assay. It is designed to make measurements of radioligand binding, a form of binding reporter, as detected with scintillation counting signals by Filter-based radiodetection technology.Data from the assay component NVS_OR_gSIGMA_NonSelective was analyzed into 1 assay endpoint. This assay endpoint, NVS_OR_gSIGMA_NonSelective, was analyzed in the positive analysis fitting direction relative to DMSO as the negative control and baseline of activity. Using a type of binding reporter, loss-of-signal activity can be used to understand changes in the binding as they relate to the gene Sigmar1. Furthermore, this assay endpoint can be referred to as a primary readout, because the performed assay has only produced 1 assay endpoint. To generalize the intended target to other relatable targets, this assay endpoint is annotated to the misc protein intended target family, where the subfamily is chaperone. […]

[10] = target: Retinoic acid receptor alpha (Homo sapiens) (UniProt P10276); assay: NVS_NR_hRARa_Agonist: NovaScreen (NVS) Nuclear Receptor Binding Assay for human Retinoic Acid Alpha Receptor Agonism (RAR) (AID 2283361)
Outline: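 Cell-free TR-FRET binding readout with extracted receptor protein, read 2 hours after dosing; gain-of-signal fitted relative to DMSO. Screened in duplicate at 25 uM, actives then run in concentration-response.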

Chain of Glucocorticoid receptor (Homo sapiens) (P04150 whole entry, looked up): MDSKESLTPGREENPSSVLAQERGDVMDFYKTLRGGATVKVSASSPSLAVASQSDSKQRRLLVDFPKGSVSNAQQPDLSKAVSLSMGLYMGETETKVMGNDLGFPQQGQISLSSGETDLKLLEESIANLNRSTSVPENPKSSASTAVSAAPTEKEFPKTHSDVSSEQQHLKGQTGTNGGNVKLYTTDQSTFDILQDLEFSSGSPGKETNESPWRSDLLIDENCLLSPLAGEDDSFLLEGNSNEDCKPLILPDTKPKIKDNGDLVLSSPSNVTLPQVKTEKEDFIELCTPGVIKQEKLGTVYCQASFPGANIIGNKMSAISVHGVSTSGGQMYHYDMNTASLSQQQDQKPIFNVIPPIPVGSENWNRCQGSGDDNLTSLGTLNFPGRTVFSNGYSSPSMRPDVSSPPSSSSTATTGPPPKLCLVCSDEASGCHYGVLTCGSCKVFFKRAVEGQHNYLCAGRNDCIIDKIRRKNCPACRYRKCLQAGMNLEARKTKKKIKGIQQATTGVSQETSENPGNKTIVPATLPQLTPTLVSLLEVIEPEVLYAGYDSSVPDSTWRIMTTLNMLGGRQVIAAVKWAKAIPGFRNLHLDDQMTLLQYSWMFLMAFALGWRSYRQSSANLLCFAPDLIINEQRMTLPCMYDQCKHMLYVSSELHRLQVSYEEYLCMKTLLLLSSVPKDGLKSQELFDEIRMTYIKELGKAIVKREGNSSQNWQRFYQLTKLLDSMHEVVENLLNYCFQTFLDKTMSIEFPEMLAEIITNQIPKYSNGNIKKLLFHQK
Chain of Peroxisome proliferator-activated receptor gamma (Homo sapiens) (P37231 whole entry, looked up): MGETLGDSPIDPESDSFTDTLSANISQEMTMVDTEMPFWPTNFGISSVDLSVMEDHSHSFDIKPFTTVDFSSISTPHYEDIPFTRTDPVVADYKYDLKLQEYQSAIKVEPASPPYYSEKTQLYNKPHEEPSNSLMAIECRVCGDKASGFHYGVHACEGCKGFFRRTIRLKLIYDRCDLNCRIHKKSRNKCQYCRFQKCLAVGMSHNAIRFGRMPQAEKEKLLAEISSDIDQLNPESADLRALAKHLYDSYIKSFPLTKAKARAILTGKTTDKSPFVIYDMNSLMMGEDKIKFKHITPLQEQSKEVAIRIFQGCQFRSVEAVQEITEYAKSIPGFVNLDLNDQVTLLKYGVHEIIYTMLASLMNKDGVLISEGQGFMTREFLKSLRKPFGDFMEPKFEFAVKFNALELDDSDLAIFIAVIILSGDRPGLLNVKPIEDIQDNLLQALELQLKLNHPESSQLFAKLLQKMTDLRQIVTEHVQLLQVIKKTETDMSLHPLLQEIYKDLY
Chain of rat Androgen Receptor (AR), Ar (gene 24208) (P15207 whole entry, looked up): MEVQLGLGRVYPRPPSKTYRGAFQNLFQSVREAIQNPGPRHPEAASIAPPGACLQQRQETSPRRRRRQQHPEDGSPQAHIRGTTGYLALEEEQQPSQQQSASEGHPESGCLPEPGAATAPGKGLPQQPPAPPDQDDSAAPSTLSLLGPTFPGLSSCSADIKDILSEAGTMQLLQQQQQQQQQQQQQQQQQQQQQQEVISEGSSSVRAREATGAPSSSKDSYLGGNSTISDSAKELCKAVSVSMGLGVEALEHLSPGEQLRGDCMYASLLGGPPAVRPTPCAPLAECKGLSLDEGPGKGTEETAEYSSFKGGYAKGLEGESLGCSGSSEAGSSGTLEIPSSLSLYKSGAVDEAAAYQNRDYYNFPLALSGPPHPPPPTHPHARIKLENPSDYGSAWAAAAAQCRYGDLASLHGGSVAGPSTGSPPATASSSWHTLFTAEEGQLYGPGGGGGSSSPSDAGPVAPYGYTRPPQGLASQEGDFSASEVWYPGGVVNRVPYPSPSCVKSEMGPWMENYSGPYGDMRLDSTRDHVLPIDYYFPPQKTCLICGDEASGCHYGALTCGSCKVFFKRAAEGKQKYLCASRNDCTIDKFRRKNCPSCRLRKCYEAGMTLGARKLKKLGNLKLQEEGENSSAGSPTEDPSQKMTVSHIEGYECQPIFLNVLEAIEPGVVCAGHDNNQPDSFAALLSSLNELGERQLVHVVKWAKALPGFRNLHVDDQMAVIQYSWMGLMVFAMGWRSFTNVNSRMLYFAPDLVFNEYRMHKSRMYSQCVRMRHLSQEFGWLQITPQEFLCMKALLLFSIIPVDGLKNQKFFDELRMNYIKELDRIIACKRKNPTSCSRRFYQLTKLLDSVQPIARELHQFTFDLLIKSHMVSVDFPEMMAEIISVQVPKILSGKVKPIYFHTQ
Chain of Nuclear receptor subfamily 1 group I member 2 (Homo sapiens) (O75469 whole entry, looked up): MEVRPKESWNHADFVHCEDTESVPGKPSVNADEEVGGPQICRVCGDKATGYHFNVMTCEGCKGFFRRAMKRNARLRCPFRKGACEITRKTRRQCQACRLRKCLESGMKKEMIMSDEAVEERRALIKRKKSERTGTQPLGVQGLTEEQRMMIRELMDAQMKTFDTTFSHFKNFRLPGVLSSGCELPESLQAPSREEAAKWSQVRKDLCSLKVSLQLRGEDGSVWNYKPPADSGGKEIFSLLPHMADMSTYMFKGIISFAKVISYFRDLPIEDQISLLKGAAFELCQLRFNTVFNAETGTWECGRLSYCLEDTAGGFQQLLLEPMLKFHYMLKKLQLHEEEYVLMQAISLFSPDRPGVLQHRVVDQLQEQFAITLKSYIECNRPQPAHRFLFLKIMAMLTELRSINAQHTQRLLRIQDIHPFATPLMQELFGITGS
Chain of rat Serotonin Transporter (SERT), Slc6a4 (gene 25553) (P31652 whole entry, looked up): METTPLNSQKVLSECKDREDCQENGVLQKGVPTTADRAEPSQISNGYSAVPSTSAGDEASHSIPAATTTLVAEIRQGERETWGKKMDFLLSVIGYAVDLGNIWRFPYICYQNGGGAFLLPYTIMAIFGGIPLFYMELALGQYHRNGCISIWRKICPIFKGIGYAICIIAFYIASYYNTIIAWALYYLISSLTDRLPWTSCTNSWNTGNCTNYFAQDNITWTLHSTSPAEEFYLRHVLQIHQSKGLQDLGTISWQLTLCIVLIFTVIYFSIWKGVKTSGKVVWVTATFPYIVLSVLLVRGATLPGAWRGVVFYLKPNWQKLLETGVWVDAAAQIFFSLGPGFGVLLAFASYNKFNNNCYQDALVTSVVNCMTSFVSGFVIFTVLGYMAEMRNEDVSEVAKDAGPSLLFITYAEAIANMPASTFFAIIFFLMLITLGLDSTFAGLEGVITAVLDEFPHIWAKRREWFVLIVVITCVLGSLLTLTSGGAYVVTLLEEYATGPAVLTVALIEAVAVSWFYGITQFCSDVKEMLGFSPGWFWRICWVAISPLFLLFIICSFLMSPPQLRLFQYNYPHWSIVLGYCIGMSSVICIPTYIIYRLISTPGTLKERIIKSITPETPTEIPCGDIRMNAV
Chain of human Dopamine Transporter (DAT), SLC6A3 (gene 6531) (Q01959 whole entry, looked up): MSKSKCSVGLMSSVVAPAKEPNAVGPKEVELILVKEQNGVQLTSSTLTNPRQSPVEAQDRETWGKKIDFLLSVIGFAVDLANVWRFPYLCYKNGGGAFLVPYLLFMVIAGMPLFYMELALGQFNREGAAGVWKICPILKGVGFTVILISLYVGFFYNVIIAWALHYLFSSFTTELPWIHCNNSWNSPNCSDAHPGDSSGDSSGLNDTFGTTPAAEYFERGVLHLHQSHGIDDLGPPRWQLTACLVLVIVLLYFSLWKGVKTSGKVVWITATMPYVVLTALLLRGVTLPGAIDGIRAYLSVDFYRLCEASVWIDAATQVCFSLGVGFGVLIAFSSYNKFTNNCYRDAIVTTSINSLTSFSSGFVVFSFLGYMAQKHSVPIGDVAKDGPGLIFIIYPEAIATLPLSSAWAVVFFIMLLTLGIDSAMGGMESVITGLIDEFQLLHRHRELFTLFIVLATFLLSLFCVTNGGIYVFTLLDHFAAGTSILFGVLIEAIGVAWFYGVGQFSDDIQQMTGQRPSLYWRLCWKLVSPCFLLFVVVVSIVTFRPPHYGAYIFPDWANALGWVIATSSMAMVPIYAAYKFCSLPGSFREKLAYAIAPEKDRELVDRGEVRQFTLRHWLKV
Chain of Retinoic acid receptor alpha (Homo sapiens) (P10276 whole entry, looked up): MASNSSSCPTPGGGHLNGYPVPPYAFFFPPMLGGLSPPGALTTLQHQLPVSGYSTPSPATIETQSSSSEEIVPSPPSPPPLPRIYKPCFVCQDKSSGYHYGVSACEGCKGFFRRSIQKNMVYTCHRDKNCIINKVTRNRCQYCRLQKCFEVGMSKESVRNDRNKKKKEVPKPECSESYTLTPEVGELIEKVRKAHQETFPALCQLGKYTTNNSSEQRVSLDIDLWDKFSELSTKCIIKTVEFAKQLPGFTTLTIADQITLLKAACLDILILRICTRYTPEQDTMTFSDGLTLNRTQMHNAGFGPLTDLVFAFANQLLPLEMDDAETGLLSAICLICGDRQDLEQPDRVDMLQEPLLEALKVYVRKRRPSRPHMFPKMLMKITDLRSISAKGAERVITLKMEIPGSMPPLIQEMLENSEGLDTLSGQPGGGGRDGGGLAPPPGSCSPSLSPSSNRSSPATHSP
Chain of guinea pig Sigma Receptor, Non-selective Binding, SIGMAR1 (gene 100135589) (Q60492 whole entry, looked up): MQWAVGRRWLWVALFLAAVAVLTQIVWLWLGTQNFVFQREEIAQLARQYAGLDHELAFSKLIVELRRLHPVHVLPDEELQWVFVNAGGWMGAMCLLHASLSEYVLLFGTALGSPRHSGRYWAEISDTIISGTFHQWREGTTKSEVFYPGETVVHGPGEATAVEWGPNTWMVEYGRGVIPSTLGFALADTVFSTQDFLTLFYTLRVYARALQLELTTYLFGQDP

In the case of CCN=C1C=CC(=C(c2ccc(N(CC)CC)cc2)c2ccc(N(CC)CC)cc2)c2ccccc21, the AC50 [1] is reported as 1.15 µM (active), the AC50 [2] is reported as 0.404 µM (active) and the AC50 [3] is reported as 1.05 µM (active). The outcome [4] was “inactive”.

CCCCCCCC/C=C\CCCCCCCC(=O)OCC(O)CO (stereo not drawn) was tested, and the AC50 [5] was 8.56 µM (active), the AC50 [3] was 34.8 µM (active) and the outcome [4] was “inactive”.

In the case of CC(C)Nc1ccc(NC(C)C)c2c1C(=O)c1ccccc1C2=O, the outcome [4] is reported as “inactive”.

In the case of CCN(CC)c1ccc2c(c1)Oc1cc(N(CC)CC)ccc1C21OC(=O)c2ccccc21, the outcome [6] is reported as “inactive” and the AC50 [7] is reported as 8.16 µM (active).

In the case of CSc1ccc(O)cc1C, the AC50 [6] is reported as 19.4 µM (active), the AC50 [8] is reported as 33.9 µM (active) and the outcome [7] is reported as “inactive”.

Cc1ccc([N+](=O)[O-])c(C)c1 was tested, and the outcome [4] was “inactive”.

With N#Cc1ccccc1O the outcome [5] was “inactive”.

In the case of c1ccc(C[P+](c2ccccc2)(c2ccccc2)c2ccccc2)cc1, the AC50 [9] is reported as 4.57 µM (active), the AC50 [6] is reported as 15.1 µM (active) and the AC50 [8] is reported as 16.7 µM (active). The AC50 [7] was 3.33 µM (active).

In the case of CCCCCCCCCCCCCC[P+](CCCC)(CCCC)CCCC, the AC50 [10] is reported as 3.23 µM (active), the AC50 [5] is reported as 0.0885 µM (active) and the AC50 [3] is reported as 3.82 µM (active).

Cc1cc(C)c(O)c(C(C)(C)C)c1 was tested, and the AC50 [9] was 16.5 µM (active).

O=C1c2c(O)ccc(Nc3ccc(CCO)cc3)c2C(=O)c2c([N+](=O)[O-])ccc(O)c21 was tested, and the AC50 [2] was 23.5 µM (active).

CCCCCCCCCCCCC[N+](C)(C)Cc1ccccc1 was tested, and the AC50 [10] was 13.4 µM (active), the outcome [2] was “inactive” and the AC50 [5] was 3.9 µM (active). The outcome [4] was “inactive”.

With CC(=O)CCC(C)C the outcome [4] was “inactive” and the outcome [8] was “inactive”.

C[C@]12CC[C@H]3C(=CCc4cc(O)ccc43)[C@@H]1CCC2=O was tested, and the AC50 [6] was 1.16 µM (active), the AC50 [8] was 4.59 µM (active) and the AC50 [7] was 15.6 µM (active).
